Laboratory results as given in PubChem BioAssay AID651791 (National Center for Advancing Translational Sciences (NCATS), 2012).
Records with an inconclusive call do not appear. The source made the active and inactive calls. Calls follow the shape of the dose curve; as a rule, active = well fitted inhibition curve with a large enough effect; inconclusive = small, poorly fitted or top-dose-only effect; inactive = no such curve, though single readings can be large or run the other way.

Experiment: InCell qHTS Assay for Inhibitors of the mTORC1 Signaling Pathway in MEF (Tsc2-/-, p53-/-) Cells: Hit Validation;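 also: phospho-S6 Ser235/236 signal normalized to propidium iodide cell count per well; nearly all actives have a fitted effect of over 75% in size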
Conditions: phospho-rpS6 immunofluorescence, 24 h; activity change, negative = inhibition: at 38.3 µM (top of the series)
Potency is read from the fitted curve at half-maximal effect.

Structure (SMILES)	activity change, negative = inhibition	Potency
COc1cccc(C(=O)CC2(O)C(=O)N(Cc3ccccc3)c3ccccc32)c1 (stereo unspecified)	-100%	
Cc1ccccc1Oc1nc2ccccn2c(=O)c1/C=C(\C#N)c1nc2ccccc2[nH]1	-100%	
Cc1ccccc1CN1C(=O)C(O)(CC(=O)c2ccccc2)c2cc(Cl)ccc21 (stereo unspecified)	-2.04%	
COc1ccccc1NC(=O)C1=C(C)Nc2nc(SCc3ccccc3)nn2C1c1cccs1 (stereo unspecified)	-100%	
Cc1cc(OCC(=O)Nc2cc(-c3nc4ccccc4[nH]3)ccc2C)ccc1Cl	-100%	
O=C(CN1C(=O)C(c2ccc(F)cc2)=NC12CCCCCC2)Nc1ccccc1Cl	-100%	
Cc1ccc(NC(=O)CSc2nc(-c3ccco3)cc(C(F)(F)F)n2)cc1C	-100%	
COc1cccc(-n2c(-c3ccco3)nc3c(cnn3-c3ccc(C)cc3)c2=O)c1	-100%	
CCc1ccc(OCC(=O)N(Cc2ccc(C)cc2)Cc2ccco2)cc1	-100%	
O=C(C1CCN(c2nc3ccccc3[nH]2)CC1)N1CCN(c2cccc(Cl)c2)CC1	-100%	
Cc1ccc(C(=O)CC2(O)C(=O)N(Cc3ccccc3F)c3ccccc32)cc1 (stereo unspecified)	-100%	
COc1ccc(CNC(=O)c2cccc(N3CCCS3(=O)=O)c2)cc1OC	-100%	
Cc1cccc(CS(=O)(=O)c2ncc(Cl)c(C(=O)NCc3ccccc3)n2)c1		10.4 µM (active)
Cc1ccc(S(=O)(=O)c2nc(-c3ccco3)oc2SC(C)c2ccccc2)cc1 (stereo unspecified)	-100%	
COc1ccc(NC(=O)CSc2nc3ccccc3nc2N2CCC(C)CC2)cc1	-100%	
O=C(CS(=O)(=O)c1cccc2nsnc12)NCc1ccc(Cl)cc1	-100%	
